HepG2 tox: HepG2 cytotoxicity, counter-screen for TGF-b inhibitors | HepG2 CAGA-GFP viability, ATP luminescence, 18 h | 410,000 tested, 0.76% active | AID 588856 | Potency, µM (doses to about 46.1 µM), inactives show top-dose activity change, negative = cytotoxicity, usual class: cytotoxic
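CellTiter-Glo luminescence gave cytotoxicity after 18 hours at 37 degrees C. The cells were HepG2 CAGA-GFP in 1% FBS DMEM, stimulated with 500 pg/mL TGF-beta after compound addition. %Activity was normalised to no-cell wells (complete cell-killing) and DMSO (no toxicity), and curves were fitted and classified.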
Nrf2 block: inhibitors of Nrf2 signaling; A549 ARE-Fluc reporter, luciferase luminescence, 18-24 h; Potency, µM (series often up to 46 µM), inactives show top-dose activity change, negative = inhibition, most hits filed as inhibitors; 360,000 tested, 2.1% active; further: on the % scale 0 is the no-effect control and ±100 the full control effect; nearly all actives have a fitted effect of over 60% in size
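Two sequential reads on A549 ARE_Fluc cells exposed to compound for 18-24 h: a CellTiter-Fluor fluorescence read for viability, then a luciferase luminescence read for Nrf2/ARE activity.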
A549 tox: counter-screen for Nrf2 inhibitors: cytotoxicity in A549 cells. 390,000 tested, 0.16% active. A549 ARE-Fluc cells, CellTiter-Fluor viability, 18-24 h. Potency, µM (top dose mostly 46 µM), inactives show at the top dose activity change, negative = cytotoxicity, most hits filed as inhibitors; further: on the % scale 0 is the no-effect control and ±100 the full control effect
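A549 ARE_Fluc cells in 5% FBS OPTI-MEM were exposed to compounds in concentration-response for 18-24 h at 37 deg C. Viability was read by CellTiter-Fluor fluorescence (Ex 405/Em 525) after 30 min, before the luciferase read.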
ATXN2 expr inh: reduces ATXN2 reporter expression in HEK-293 cells; HEK-293 ATXN2-luciferase reporter, luminescence, 24 h; Potency, µM (titrated, usually from 57 µM), for the others: at the highest dose activity change, negative = inhibition, usual class: inhibitors; 360,000 tested, 0.72% active; AID 1745845; further: on the % scale 0 is the no-effect control and ±100 the full control effect; nearly all actives have a fitted effect of over 55% in size
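ATXN2-luciferase reporter cells (luciferase flanked by upstream and downstream ATXN2 gene portions) were treated 24 h at 37 °C with compounds at up to 57 uM. SteadyGlo luminescence gave expression; GF-AFC fluorescence gave viability.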
S2 tox: reduces viability in counter-screen for ATXN expression inhibitors; S2 cells (HEK-293 line with an ATXN2-luciferase reporter) viability, CellTiter-Fluor protease fluorescence, 24 h; Potency, µM (series often up to 56.7 µM), hits mostly cytotoxic; 400,000 tested, 0.49% active; AID 651635; further: nearly all actives have a fitted effect of over 40% in size
TGFb SMAD3 inh: inhibitors of TGF-b signaling | Potency, µM (titrated, usually from 46.1 µM), for the others: top-dose activity, negative = inhibition, usual class: inhibitors | 410,000 tested, 1.2% active | HepG2 CAGA-GFP TGF-b/SMAD3 reporter, GFP fluorescence, 18 h; TGF-beta stimulated, 500 pg/mL final | AID 588855; further: on the % scale 0 is the no-effect control and ±100 the full control effect; nearly all actives have a fitted effect of over 65% in size
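Inhibition of TGF-beta-driven CAGA-GFP reporter expression in HEPG2 cells is measured by cellular GFP fluorescence after 18 h stimulation with 500 pg/mL recombinant TGF-beta in 1% FBS medium at 37 degrees C.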
The depositor's hits bear a star; i = inactive; ? = inconclusive; . = no result given; ! = not active in a repeat; [ ] = another dose, or the depositor's remark. In the library only some 3.8% were active in any assay of this set; here they are far more common. The call rests on the fitted dose curve; in most records, active means well fitted curve in the direction sought with a large enough effect; inconclusive means small, poorly fitted or top-dose-only effect, or another doubt; inactive means no such curve, though single readings can be large; an effect the other way counts as inactive or inconclusive. Potency means the concentration at half of the fitted maximal effect.

SMILES	HepG2 tox	Nrf2 block	A549 tox	ATXN2 expr inh	S2 tox	TGFb SMAD3 inh
CCOC(=O)[C@]12Cc3cc(C)ccc3[C@H]1N(CCC(=O)OC)C(=O)c1cc(OC)ccc12	.	.	.	22µM*	16µM*	.
C[C@@H]1[C@@H]2Cc3ccc(O)cc3[C@@]1(C)CCN2CCc1ccccc1	.	.	.	.	i	.
COC(=O)C1=C(c2ccc(F)cc2OCc2ccccc2)C[C@@H]2CC[C@H]1N2C(=O)NCc1ccc(Br)cc1	10%	15µM*	-22%	-22%	?	-1%
CCCCn1c(=O)c(C(=O)Nc2ccccc2C)c(O)c2ccccc21	15%	6%	1%	22%	i	7%
c1ccc(CCN2CCCCC2)cc1	5%	.	.	.	.	6%
CC(=O)OC(C)(C)/C=C/C(=O)C(C)(O)C1C(O)CC2(C)C3CC=C4C(CC(O)C(=O)C4(C)C)C3(C)C(=O)CC12C (stereo unspecified)	17%	?	2.9µM*	?	.	?
CC(C)CNC(=O)c1c(N)n(Cc2ccc3c(c2)OCO3)c2nc3ccccc3nc12	-94%	?	?	?	i	16µM*
CCOC(=O)[C@]12Cc3cc(N(C)C)ccc3[C@H]1N(Cc1ccccc1)C(=O)c1ccccc12	-4%	?	-18%	?	?	?
CC(C)(C)NC[C@H](O)c1ccc(O)cc1Cl	.	.	.	14%	?	.
CO[C@@H](C)[C@](O)(C(=O)OCC1=CCN2CC[C@@H](O)[C@H]12)C(C)C	.	.	.	.	i	.
Cc1cccc(NC(=O)Cn2cc(C(=O)c3ccccc3)c3ccccc32)c1	-18%	?	-19%	.	.	10µM*
N#Cc1cc2c(nc1SCC(=O)Nc1ccc(Cl)cc1)C1CCN2CC1	-27%	.	-4%	-2%	i	8%
Nc1nonc1C(=O)N/N=C/c1ccc([N+](=O)[O-])o1	-90%	-14%	-19%	-15%[11.3 µM]	i	16µM*
CC1CCCCC1NC(=O)CNC(=S)N1CC2CC(C1)c1cccc(=O)n1C2 (stereo unspecified)	2%	3%	6%	2%	i	1%
CCOc1ccc(N=Cc2c(O)n(-c3ccc(C)c(C)c3)c(=O)[nH]c2=O)cc1	5.6µM*	17%	2%	-1%	i	0%
Cc1cc(C(=O)CN2C(=O)c3ccccc3C2=O)c(C)n1C1CC1	6%	?	3%	27%	i	-8%
CC(C)OCCCNC(=O)c1c(N)n(Cc2cccs2)c2nc3ccccc3nc12	22µM*	?	?	?	i	18µM*
COc1ccc(CN2C(=O)NC(=O)/C(=C\c3ccco3)C2=O)cc1	0%	-7%	-8%	-12%	i	-1%
CC(C)Cn1c(O)c(N=NC(=O)c2cccc(S(=O)(=O)N3CCCCC3)c2)c2ccccc21	1%	21µM*	?	-14%	i	?
O=C1NC(=O)N(c2cccc(Cl)c2)C(=O)/C1=C\c1ccc(Sc2nc3ccccc3[nH]2)o1	-9%	0%	-7%	-11%	i	-20%
CCC(Oc1ccccc1OC)C(=O)Nc1ccc2c(c1)OCCO2 (stereo unspecified)	6%	7%	3%	-17%	?	-1%
Cc1sc2ncnc(N3CCN(S(=O)(=O)c4ccc(Br)cc4)CC3)c2c1C	14%	12µM*	-7%	-14%	i	4%
CCn1cc2nc(SCc3c(F)cccc3Cl)n(CCc3ccccc3)c(=O)c2n1	-26%	?	-24%	-34%	i	?
O=C1NCN(c2ccccc2)C12CCN(C(c1ccccc1OC(F)(F)F)c1nnnn1-c1ccc3c(c1)OCCO3)CC2 (stereo unspecified)	5%	.	.	0%	22µM*	?
CN(C)c1c([N+](=O)[O-])cc(N2C(=O)C=CC2=O)cc1[N+](=O)[O-]	3%	?	?	35µM*	.	2%
SMILES	HepG2 tox	Nrf2 block	A549 tox	ATXN2 expr inh	S2 tox	TGFb SMAD3 inh
CC(C)CCNC(=O)c1c(N)n(Cc2ccc3c(c2)OCO3)c2nc3ccccc3nc12	-3%	21µM*	16µM*	?	i	2%
Cc1ccc(C)c(N2CCN(C(=O)C3CCCN(S(=O)(=O)c4cccc5nsnc45)C3)CC2)c1 (stereo unspecified)	-18%	16µM*	-7%	0%	i	?
COCCNC(=O)c1c(N)n(CCC(C)C)c2nc3ccccc3nc12	-77%	?	12%	-15%	.	?
CNCCC(Oc1ccc(C(F)(F)F)cc1)c1ccccc1 (stereo unspecified)	-47%	1%	-4%	28µM*!	32µM*	55%
O=C1NC(=O)N(Cc2ccccc2)C(=O)/C1=C\C=C\c1ccco1	-15%	26µM*	?	.	i	10µM*
CC1(C)CC/C(=C/c2ccc(Cl)cc2)C1(O)Cn1cncn1 (stereo unspecified)	.	.	.	-9%[116 µM]	i	.
Cc1c(C=O)c2ccccc2n1Cc1ccccc1F	-40%	0%	1%	-18%	i	1.1µM*
Cc1ccc(Cn2cccc(C(=O)Nc3nnc(C)s3)c2=O)cc1	-15%	.	-2%	2%	i	6%
C[C@@]12CC(=O)[C@H]3[C@@H](CCC4=CC(=O)CC[C@]43C)[C@H]1CCC2=O	.	.	.	.	i	.
COc1ccc(C)cc1NC(=O)Cn1c(=O)oc2cc(S(=O)(=O)N3CCCCC3)ccc21	-34%	?	4%	-11%	i	-24%
CC1=CC2OC3CC4OC(=O)C=CC=CC(=O)OCCC(C)C(O)C(=O)OCC2(CC1)C4(C)C31CO1 (stereo unspecified)	.	0.0046µM*	.	?	0.084µM*	0%
C[C@@H]1[C@H](O)[C@@H](C)C=CC=CCCC=CC=CC=CC=C[C@H](O[C@H]2O[C@@H](C)[C@H](O)[C@@H](N)[C@@H]2O)CC2O[C@](O)(C[C@@H](O)[C@H](O)CC[C@@H](O)C[C@@H](O)C[C@@H](O)CC(=O)O[C@H]1C)C[C@H](O)[C@H]2C(=O)O	.	.	.	10%	i	.
Cc1cc(C)nc(SCC(=O)NC2=NN=C(c3ccc(Br)cc3)CS2)n1	-15%	.	?	?	32µM*	-2%
CC(C)CCn1c(N)c(C(=O)NCc2cccs2)c2nc3ccccc3nc21	-1%	-22%	4%	?	i	-1%
C(=NN1CCCCCC1)c1c[nH]c2ccccc12	-4%	3%	1%	0%	i	9%
CCOc1ccc(CCNC(=O)c2cc3c(-c4cccc(OC)c4)nn(C)c3s2)cc1OCC	-24%	18µM*	-8%	?	?	-23%

Screening data as filed in PubChem BioAssay.
